Screening results deposited in PubChem BioAssay by National Center for Advancing Translational Sciences (NCATS).
In the library only some 1.6% were active in any assay of this set; here they are far more common.
Epigenetic mod – epigenetic modulators derepressing GFP locus in mouse cells; mouse C127i GFP locus derepression, cytometry, 30 h; hit rate 0.09% among 68,000; Potency, µM (titrated, usually from 46.1 µM), inactives show top-dose GFP derepression (activation); also: % of control where 0% means no effect
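Read-out is the number of GFP-positive cells, scored as fluorescent objects 20 to 120 um wide, reflecting derepression of a silenced CMV-GFP reporter in murine C127i cells after 30 h compound exposure at 37 C.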
p53ts 32C kill – kills p53ts cells at the permissive temperature; Potency, µM (titrated, usually from 46.1 µM), inactives show at the top dose activity change, negative = cytotoxicity, most hits filed as cytotoxic; AID 924; hit rate 0.93% among 130,000; H1299-p53A138V at 32C, ATP luminescence viability, 24 h;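 also: potency is read from the fitted curve at half-maximal effect; 0% = DMSO and -100% = full killing by reference compound; nearly all actives have a fitted effect of over 55% in size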
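H1299-p53 A138V cells (temperature-sensitive p53) exposed 24 h to up to 46 uM compound at 32C, where p53 is wild-type in conformation. Viability read as ATP luminescence and normalised to DMSO and 100 uM tamoxifen. AC50 fitted with the Hill equation.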
UbGFP stabilizer – inhibits proteasome, raising ubiquitin-GFP reporter fluorescence; Ubiquitin-GFP reporter cells, proteasome inhibition, GFP fluorescence; response scale: untreated = 0%, 10 µM MG-132 = 100%; Potency, µM (highest dose often 45.9 µM), without a hit: at the top dose activation (GFP accumulation), most hits filed as activators; 67,000 tested, under 10 active; AID 526; active = well fitted activation curve with a large enough effect, not every such curve was filed as active; inconclusive = small, poorly fitted or top-dose-only effect, or another doubt; inactive = no such curve, though single readings can be large or run the other way; also: potency is read from the fitted curve at half-maximal effect
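U2OS cells expressing ubiquitin(G76V)-GFP, seeded overnight in 0.5% FBS medium, then treated 4 hr at 37 C across 46 uM to 2.9 nM. GFP-positive cells counted by laser cytometry (488 ex/515 em); %activity scaled between basal and 10 uM MG-132.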
p53ts 39C kill – cytotoxicity in p53ts cells at nonpermissive temperature; Potency, µM (top dose mostly 46.1 µM), for the others: at the highest dose activity change, negative = cell killing, hits mostly cytotoxic; H1299-p53A138V viability at 39C, ATP luminescence, 24 h; hit rate 1.5% among 130,000; also: potency is read from the fitted curve at half-maximal effect; % is scaled to controls: 0 for no effect and ±100 for the full control effect; nearly all actives have a fitted effect of over 55% in size
Imprint erasure – genomic imprint erasure induction; mouse ES Peg3-LacZ reporter, beta-gal luminescence, 40 h; Potency, µM (highest dose often 60.7 µM), for inactives: at the highest dose activity change, positive = activation, actives largely listed as activators; hit rate 0.02% among 110,000; also: potency is read from the fitted curve at half-maximal effect
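Readout: BetaGlo luminescence (5 min, room temp) for LacZ from the normally silent maternal Peg3 allele in female Peg3LacZ-Neo ES cells. Cells 300/well, 40 h, 37C, 5% CO2. Data normalized per plate to negative controls.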
HBB splice mod – hemoglobin beta splicing modulation | Potency, µM (top dose mostly 46.1 µM), inactives show at the top dose activation, most hits filed as activators | AID 925 | HBB splicing reporter cell assay, activation; EGFP reporter with mutant IVS2-654 intron; response scale: normalised to 500 nM splice-correcting PNA | hit rate 0.06% among 65,000; also: potency is read from the fitted curve at half-maximal effect; 0% is about no effect
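Compounds were applied for 2 days to HeLa EGFP-654 cells, 500/well in Optimem with 2% FCS. The reporter's EGFP is disrupted by mis-splicing of beta-globin intron IVS2-654. Readout: summed well GFP fluorescence from 488 nm laser scanning; reference was 500 nM antisense […] 654 PNA.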
* = called active by the depositor; u = inconclusive; x = not tested or not shown; [ ] = another dose, or the depositor's remark. Unless noted, calls follow the shape of the dose curve; as a rule, active = well fitted curve in the direction sought with a large enough effect; inconclusive = small, poorly fitted or top-dose-only effect, or another doubt; inactive = no such curve, though single readings can be large; an effect the other way counts as inactive or inconclusive.

SMILES	Epigenetic mod	p53ts 32C kill	UbGFP stabilizer	p53ts 39C kill	Imprint erasure	HBB splice mod
COC(=O)c1nc2n(n1)C(c1cc(OC)ccc1OC)C=C(c1ccc(Br)cc1)N2 (stereo unspecified)	x	12%	x	-47%	-11%[10.9 µM]	x
Cc1ccc(Nc2ncnc3c2cnn3-c2ccc(C)cc2)cc1	x	8%	x	2%	-7%[10.9 µM]	x
COc1cccc(-c2nccc(NCc3cccs3)n2)c1	-5%[9.22 µM]	u	-4%	13µM*	-18%	-1%
O=C(Nc1ccc2c(c1)OCO2)c1ccc(Br)s1	0%	13µM*	0%	u	-46%	0%
CCOC(=O)N1CCN(C(=O)c2cc(-c3ccc(OCC)cc3)nc3ccccc23)CC1	5%	5µM*	-1%	10µM*	-17%	-5%[57.5 µM]
CCN(CC)c1ccc(NC(=O)c2ccco2)cc1	-3%	10µM*	-9%	10µM*	-36%	2%
O=C(Nc1ccc(Cl)cc1)N1CCC(c2ccccc2)C1 (stereo unspecified)	x	u	x	13µM*	-18%[10.9 µM]	x
CC(=O)N1c2ccccc2CC1C(=O)N1CCN(c2cccc(Cl)c2)CC1 (stereo unspecified)	x	-7%	x	-18%	-10%[10.9 µM]	x
COc1ccc(-c2nc3c(c(SCC(=O)N4CCCCC4)n2)Cc2cc(Cl)ccc2O3)cc1	x	-2%	x	6%	30%[10.9 µM]	x
CN(C)C(=O)c1ccc(-c2nc(N3CCOCC3)c3ccccc3n2)cc1	5%[9.22 µM]	u	-4%	-10%	u	-1%
Cc1ccccc1CS(=O)(=O)c1ncc(Cl)c(C(=O)Nc2nnc(C(C)C)s2)n1	x	16µM*	x	7.9µM*	-17%[10.9 µM]	x
CCC(C(=O)NCCc1ccc(SC)cc1)n1nc(C)c2sc3ccccc3c2c1=O (stereo unspecified)	x	-3%	x	-9%	-10%[10.9 µM]	x
CN(C)CCN(Cc1ccco1)C(=O)c1oc2ccccc2c1NC(=O)c1cccc(F)c1	x	-8%	x	10µM*	u	x
O=C(Nc1ccc2oc(-c3ccc(Br)cc3)nc2c1)c1cc2ccccc2o1	x	-2%	x	8%	2%[10.9 µM]	x
Cc1ccccc1OCCCn1c(CCNC(=O)C2CCCCC2)nc2ccccc21	x	-11%	x	16µM*	-9%[10.9 µM]	x
O=C1c2ccccc2C(=O)c2c1ccc(O)c2O	x	-2%	x	-13%	-43%	x
CCn1cc(C(=O)N2CCN(c3ccccc3F)CC2)c(=O)c2cc(S(=O)(=O)N(C)C3CCCCC3)ccc21	x	13%	x	9%	-10%[10.9 µM]	x
O=C1c2ccc(O)c(O)c2C(=O)c2c(O)ccc(O)c21	x	u	x	5µM*	-18%	x
Cc1nc2cc(NC(=O)N3c4ccccc4CC3C)ccc2o1 (stereo unspecified)	0%	10µM*	7%	10µM*	-40%	0%
COc1ccc(-c2noc(CNC(=O)c3ccco3)n2)cc1	x	2%	x	18%	-13%[10.9 µM]	x
Cc1ccc(CNC(=O)Cn2ncc3c(C)n(Cc4ccc(Cl)cc4)c(C)c3c2=O)cc1	x	-15%	x	16µM*	-9%[10.9 µM]	x
CC1CCN(c2ccc(-c3cccc(NS(=O)(=O)c4cccs4)c3)nn2)CC1	x	10µM*	x	3.2µM*	-14%[10.9 µM]	x
CCCC(=O)Nc1cccc(-c2nc3ccccc3o2)c1	-2%	2%	1%	5%	-14%	1%
Cc1ccc(OC(=O)CSc2nnc(-c3cccs3)o2)cc1C	x	3%	x	7%	7%[10.9 µM]	x
Fc1ccc(C2=CC(c3ccc(F)cc3)n3c(nc4ccccc43)N2)cc1 (stereo unspecified)	x	10µM*	x	13µM*	-21%[10.9 µM]	x
SMILES	Epigenetic mod	p53ts 32C kill	UbGFP stabilizer	p53ts 39C kill	Imprint erasure	HBB splice mod
CCc1ccc(N2C(=O)CS(=O)(=O)C23C(=O)N(Cc2ccccc2F)c2ccccc23)cc1 (stereo unspecified)	x	-4%	x	-10%	10%[10.9 µM]	x
CC(C)c1ccc2oc(-c3cc(N)ccc3O)nc2c1	0%	13µM*	-3%[9.17 µM]	16µM*	-70%	-3%[0.0738 µM]
CC(=O)c1ccc(NC(=O)/C=C/c2ccc(C)o2)cc1	x	7.9µM*	x	10µM*	-11%[10.9 µM]	x
COc1ccc2nc(C)cc(Nc3ccc(Cl)c(Cl)c3)c2c1	x	u	x	13µM*	-13%[10.9 µM]	x
COc1cc(C(=O)Nc2cc(C)c(O)c(-c3nc4cc(Cl)ccc4o3)c2)cc(OC)c1OC	x	-8%	x	13%	-6%[10.9 µM]	x
CCS(=O)(=O)Nc1ccc(-c2cn3ccsc3n2)cc1	x	u	x	u	7%[10.9 µM]	x
COc1ccc(CCNC(=O)CCn2c(=O)c3ccccc3n(Cc3ccccc3F)c2=O)cc1OC	x	u	x	u	-13%[10.9 µM]	x
CCOc1ccc(CCNC(=O)Cn2c(-c3cccs3)cc3cc(F)ccc32)cc1OCC	x	-17%	x	7.9µM*	-10%[10.9 µM]	x
Cc1ccc(NC(=O)NCC2CCN(Cc3cccc(Cl)c3)CC2)cc1Cl	x	-18%	x	16µM*	-19%[10.9 µM]	x
COc1ccc(OC)c(NC(=O)c2ccc3c(c2)c(C)c(C)n3Cc2ccc(F)cc2)c1	x	5%	x	16%	-17%[10.9 µM]	x
Cc1nc2cc(NC(=O)N3c4ccccc4CC3C)ccc2n1C (stereo unspecified)	6%	6.3µM*	1%	5µM*	-66%	0%
CCN(CC)CCNC(=O)c1ccc2c(=O)n3nc(Nc4cccc(Cl)c4C)sc3nc2c1	x	u	x	20µM*	-4%[10.9 µM]	x
O=C(COc1ccc(Br)cc1Cl)Nc1ncn[nH]1	x	2.5µM*	x	u	-19%[10.9 µM]	x
O=C(Nc1c(C(=O)Nc2cccc(F)c2)oc2ccccc12)c1ccc2c(c1)OCO2	0%	-19%	7%	-14%	-3%	0%
CCc1ccc(C(=O)c2cn(CC(=O)Nc3cc(OC)cc(OC)c3)c3ccc(CC)cc3c2=O)cc1	x	-5%	x	13µM*	-20%[10.9 µM]	x
CC(CCc1ccccc1)NCC(O)c1ccc(O)c(C(N)=O)c1 (stereo unspecified)	2%[20.6 µM]	1%	x	3%	-13%	x
Oc1c(C(Nc2ccccn2)c2ccccn2)ccc2cccnc12 (stereo unspecified)	5µM*	-5%	0%	4µM*	-23%	-1%
COc1ccc(-n2c(C)cc(/C=N/Nc3nnc(C)n3N)c2C)cc1	x	u	x	10µM*	x	x
c1ccc2sc(-c3ccc4c(c3)OCO4)nc2c1	0%	16µM*	26%	7.9µM*	-94%	-2%
Cc1cc(Nc2cccc(C(F)(F)F)c2)ncn1	x	-13%	x	-10%	-2%[10.9 µM]	x
